PubChem BioAssay (Tox21)
Inconclusive results are not listed. Activity calls are given as the source filed them. Unless noted, calls follow the shape of the dose curve; as a rule, active = well fitted curve in the direction sought with a large enough effect in the repeat runs; inconclusive = weak or mixed curves; inactive = no such curve, though single readings can be large; an effect the other way counts as inactive or inconclusive.

How the values were obtained:
[1] = qHTS assay to identify small molecule agonists of the sonic hedgehog signaling (Shh) pathway - cell viability counter screen (AID 1259366); also: nearly all actives have a fitted effect of over 50% in size
Summary of the method: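 Viability measured fluorometrically (CellTiter-Fluor, 1hr, 37C) in 3T3 Gli1-Luc reporter cells after 23hr compound exposure within a 24hr incubation at 37C/5% CO2.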

[2] = qHTS assay to identify small molecule antagonists of the sonic hedgehog signaling (Shh) pathway - cell viability counter screen (AID 1259367); also: nearly all actives have a fitted effect of over 55% in size
Summary of the method: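 After a 4 hr settling period, 3T3 Gli1-Luc cells were treated with DMSO-dissolved chemicals and conditioned medium, kept 24 hr at 37C in 5% CO2, and assayed for viability by CellTiter-Fluor fluorescence following 1 hr reagent incubation.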

[3] = qHTS assay to identify small molecule agonists of the sonic hedgehog signaling (Shh) pathway (AID 1259368; calls by dose curve;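 also: NIH/3T3-derived 3T3Gli1-Luc cells carrying a stable Gli1-driven firefly luciferase reporter; series mostly up to about 92 µM; nearly all actives have a fitted effect of over 15% in size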)
Summary of the method: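 Luminescent signal was taken as a measure of Gli1-controlled luciferase expression in stably transfected NIH/3T3-derived cells that had been treated for 24 hr with compounds delivered in DMSO.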

[4] = qHTS assay to identify small molecule antagonists of the sonic hedgehog signaling (Shh) pathway (AID 1259369; calls by dose curve; also: nearly all actives have a fitted effect of over 45% in size)
Summary of the method: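 Screening used 3T3Gli1-Luc cells at 2,000 per well, compounds delivered in DMSO, and conditioned medium as agonist stimulus; plates incubated 24hr at 37 C and 5% CO2 before a 30min luciferase step.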

[5] = biological target: Estrogen receptor beta (Homo sapiens) (UniProt Q92731); assay: qHTS assay to identify small molecule agonists of the estrogen receptor beta (ER-beta) signaling pathway (AID 1259377; active = well fitted activation curve with a large enough effect in the signal ratio in the repeat runs, not every such curve was filed as active; the % refers to the signal ratio)
Sequence of Estrogen receptor beta (Homo sapiens) (Q92731 whole entry, looked up): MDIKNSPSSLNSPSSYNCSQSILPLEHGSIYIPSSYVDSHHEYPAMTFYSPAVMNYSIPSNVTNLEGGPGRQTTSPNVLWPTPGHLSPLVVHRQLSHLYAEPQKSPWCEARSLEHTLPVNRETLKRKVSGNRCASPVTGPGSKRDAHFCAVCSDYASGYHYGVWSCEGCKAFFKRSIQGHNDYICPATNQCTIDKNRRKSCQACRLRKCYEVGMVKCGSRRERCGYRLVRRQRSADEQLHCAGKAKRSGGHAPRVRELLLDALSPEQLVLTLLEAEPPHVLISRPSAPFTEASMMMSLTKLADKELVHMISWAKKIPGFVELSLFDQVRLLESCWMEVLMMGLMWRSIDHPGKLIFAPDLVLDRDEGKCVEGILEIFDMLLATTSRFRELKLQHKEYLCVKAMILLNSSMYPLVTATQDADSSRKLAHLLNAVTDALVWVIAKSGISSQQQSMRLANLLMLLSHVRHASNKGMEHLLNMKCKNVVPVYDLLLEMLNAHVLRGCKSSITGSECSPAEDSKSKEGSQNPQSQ
Summary of the method: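 A UAS-controlled beta-lactamase reporter in ER-beta-UAS-bla HEK293T cells reports receptor activation. Compounds act for 16 hr at 37C in 2% charcoal-stripped serum, and a FRET substrate is read by fluorescence after 2 hours.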

[6] = biological target: Estrogen receptor beta (Homo sapiens) (UniProt Q92731); assay: qHTS assay to identify small molecule antagonists of the estrogen receptor beta (ER-beta) signaling pathway (AID 1259378; active = well fitted inhibition curve with a large enough effect in the signal ratio in the repeat runs, not every such curve was filed as active; the % refers to the signal ratio)
Summary of the method: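 ER-beta-UAS-bla HEK293T (GripTite) cells in 2% charcoal-stripped FBS medium were preincubated 6 hr at 37C, dosed with compound, then stimulated with 1 nM E2 (final) for 16 hr; beta-lactamase reporter read by B/G FRET fluorescence after 2 hr substrate loading.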

[7] = qHTS assay to identify small molecule agonists of the androgen receptor (AR) signaling pathway in the presence of an antagonist - cell viability counter screen (AID 1259379);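 also: MDA-kb2 human breast cancer cells carrying an MMTV luciferase reporter; series mostly up to about 92 µM; nearly all actives have a fitted effect of over 25% in size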
Summary of the method: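 In MDA-kb2 cells (human breast carcinoma, MMTV-luciferase), compounds at 15 concentrations plus 3.0uM nilutamide; 16 hr, 37C, 0% CO2; CellTiter-Fluor fluorescence read for viability.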

[8] = qHTS assay to identify small molecule agonists of the estrogen receptor beta (ER-beta) signaling pathway - cell viability counter screen (AID 1259380); also: nearly all actives have a fitted effect of over 30% in size
Summary of the method: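 Viability of ER-beta-UAS-bla HEK293T cells was determined by CellTiter-Glo luminescence following 16 hr treatment with test compounds at 37C.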

[9] = qHTS assay to identify small molecule antagonists of the estrogen receptor beta (ER-beta) signaling pathway - cell viability counter screen (AID 1259382); also: series mostly up to about 92 µM; nearly all actives have a fitted effect of over 55% in size
Summary of the method: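 Tox21 10K library tested in qHTS format on ER-beta-bla HEK293T cells stimulated with 1nM E2; 16 hr treatment at 37C. Same-well CellTiter-Glo luminescence served as the cell viability measure.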

[10] = biological target: Estrogen receptor (Homo sapiens) (UniProt P03372); assay: qHTS assay to identify small molecule agonists of the estrogen receptor alpha (ER-alpha) signaling pathway in the presence of an antagonist (AID 1259383; calls by dose curve; also: top concentration of the series differs between compounds; nearly all actives have a fitted effect of over 15% in size)
Sequence of Estrogen receptor (Homo sapiens) (P03372 whole entry, looked up): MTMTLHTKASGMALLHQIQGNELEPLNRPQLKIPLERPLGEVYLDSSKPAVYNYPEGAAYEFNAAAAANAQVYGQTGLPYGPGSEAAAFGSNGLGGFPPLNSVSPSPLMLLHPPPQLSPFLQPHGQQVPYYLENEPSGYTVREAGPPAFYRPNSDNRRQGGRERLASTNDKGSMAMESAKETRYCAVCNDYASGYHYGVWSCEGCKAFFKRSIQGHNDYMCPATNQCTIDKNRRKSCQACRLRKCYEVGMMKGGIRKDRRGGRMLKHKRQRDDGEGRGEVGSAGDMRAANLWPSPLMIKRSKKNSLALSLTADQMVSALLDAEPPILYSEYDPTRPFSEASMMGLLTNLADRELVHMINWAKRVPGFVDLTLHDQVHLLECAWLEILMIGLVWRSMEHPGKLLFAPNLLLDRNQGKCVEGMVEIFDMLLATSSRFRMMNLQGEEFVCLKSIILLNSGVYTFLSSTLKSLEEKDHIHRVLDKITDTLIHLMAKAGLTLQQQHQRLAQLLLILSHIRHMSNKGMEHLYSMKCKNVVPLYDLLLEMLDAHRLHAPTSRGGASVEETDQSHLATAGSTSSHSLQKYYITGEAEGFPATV
Summary of the method: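 In VM7Luc4E2 cells, 4,000 per well, compounds at 15 concentrations were co-incubated 22hr at 37C with 10.0nM final ICI-182,780. Luminescence from the stably transfected 4×ERE-luciferase reporter was recorded 30min after ONE-Glo addition.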

[11] = qHTS assay to identify small molecule agonists or antagonists of the thyroid stimulating hormone receptor (TSHR) signaling pathway - wild type cell line counter screen (AID 1259384; calls by dose curve)
Summary of the method: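 Wild-type HEK293 cells were plated 18 h at 37 C/5% CO2, pin-dosed with compound plus Ro20-1724 medium, held 30 min at room temperature, then given cAMP-d2 and anti-cAMP-cryptate; fluorescence was read after 1 h. Fifteen concentrations, triplicate.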

[12] = biological target: Thyrotropin receptor (Homo sapiens) (UniProt P16473); assay: qHTS assay to identify small molecule antagonists of the thyroid stimulating hormone receptor (TSHR) signaling pathway (AID 1259385; calls by dose curve; also: nearly all actives have a fitted effect of over 20% in size)
Sequence of Thyrotropin receptor (Homo sapiens) (P16473 whole entry, looked up): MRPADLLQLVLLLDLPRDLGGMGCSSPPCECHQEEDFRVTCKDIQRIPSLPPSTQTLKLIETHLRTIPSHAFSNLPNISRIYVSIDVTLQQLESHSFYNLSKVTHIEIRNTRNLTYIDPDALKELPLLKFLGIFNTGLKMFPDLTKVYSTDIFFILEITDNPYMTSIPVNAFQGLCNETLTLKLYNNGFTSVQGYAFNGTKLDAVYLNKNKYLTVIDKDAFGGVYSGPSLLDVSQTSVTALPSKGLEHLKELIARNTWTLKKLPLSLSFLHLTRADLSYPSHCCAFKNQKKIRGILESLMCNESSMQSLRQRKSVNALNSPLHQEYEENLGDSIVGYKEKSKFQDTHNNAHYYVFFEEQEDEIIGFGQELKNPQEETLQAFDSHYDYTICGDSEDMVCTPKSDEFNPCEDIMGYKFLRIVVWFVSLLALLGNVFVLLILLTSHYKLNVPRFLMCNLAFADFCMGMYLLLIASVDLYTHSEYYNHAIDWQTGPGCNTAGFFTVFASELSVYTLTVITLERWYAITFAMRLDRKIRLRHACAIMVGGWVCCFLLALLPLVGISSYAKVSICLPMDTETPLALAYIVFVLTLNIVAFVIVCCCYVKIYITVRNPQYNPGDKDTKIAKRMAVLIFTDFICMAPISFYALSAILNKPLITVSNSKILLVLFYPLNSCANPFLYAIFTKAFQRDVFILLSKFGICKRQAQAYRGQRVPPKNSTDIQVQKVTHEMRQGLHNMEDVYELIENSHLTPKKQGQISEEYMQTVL
Summary of the method: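 TSHR-HEK293 cells were plated and held 18 h at 37C/5% CO2, then given compound plus Ro20-1724 and stimulated with TSH at 1.5 ng/mL final. After 30 min at room temperature, cAMP was detected with cAMP-d2/anti-cAMP-cryptate (1 h) by fluorescence.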

[13] = qHTS assay to identify small molecule agonists of the estrogen receptor alpha (ER-alpha) signaling pathway in the presence of an antagonist - cell viability counter screen (AID 1259386);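 also: series mostly up to about 92 µM; cells exposed to compounds for 22 h at 37 °C before the viability read; nearly all actives have a fitted effect of over 30% in size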
Summary of the method: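 Fluorescent CellTiter-Fluor viability signal from VM7Luc4E2 cells, with the reagent added during the final hour of a 22hr compound exposure at 37C in the presence of 10.0nM ICI-182,780.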

[14] = biological target: Progesterone receptor (Homo sapiens) (UniProt P06401); assay: qHTS assay to identify small molecule agonists of the progesterone receptor (PR) signaling pathway (AID 1346784; calls by dose curve; also: nearly all actives have a fitted effect of over 30% in size)
Sequence of Progesterone receptor (Homo sapiens) (P06401 whole entry, looked up): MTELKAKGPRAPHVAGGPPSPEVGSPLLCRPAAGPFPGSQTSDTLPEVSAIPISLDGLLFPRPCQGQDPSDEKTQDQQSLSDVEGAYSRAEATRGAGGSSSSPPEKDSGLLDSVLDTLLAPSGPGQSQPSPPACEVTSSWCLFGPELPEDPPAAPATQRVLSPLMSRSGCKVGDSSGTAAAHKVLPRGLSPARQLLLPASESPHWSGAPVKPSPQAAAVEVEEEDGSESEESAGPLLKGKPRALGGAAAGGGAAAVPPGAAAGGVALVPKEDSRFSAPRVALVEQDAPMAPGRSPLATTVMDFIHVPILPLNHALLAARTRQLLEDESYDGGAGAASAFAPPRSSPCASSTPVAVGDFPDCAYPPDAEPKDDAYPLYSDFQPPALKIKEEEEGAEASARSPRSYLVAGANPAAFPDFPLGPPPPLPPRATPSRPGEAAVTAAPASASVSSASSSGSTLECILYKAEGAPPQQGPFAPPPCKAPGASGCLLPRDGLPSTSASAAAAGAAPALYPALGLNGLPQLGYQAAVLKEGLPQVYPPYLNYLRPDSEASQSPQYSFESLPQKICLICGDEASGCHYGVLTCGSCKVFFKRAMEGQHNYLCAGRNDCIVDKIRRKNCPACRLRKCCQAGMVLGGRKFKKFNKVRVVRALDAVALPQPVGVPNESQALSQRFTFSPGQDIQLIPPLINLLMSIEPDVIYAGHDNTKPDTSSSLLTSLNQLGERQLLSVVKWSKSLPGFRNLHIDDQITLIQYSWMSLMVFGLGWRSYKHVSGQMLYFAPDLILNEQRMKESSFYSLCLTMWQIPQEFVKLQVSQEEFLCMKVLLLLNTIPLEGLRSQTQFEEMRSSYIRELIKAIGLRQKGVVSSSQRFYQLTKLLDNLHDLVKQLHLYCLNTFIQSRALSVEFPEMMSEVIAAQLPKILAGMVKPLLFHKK
Summary of the method: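 Agonist mode, quantitative HTS format in a HEK 293T line expressing a UAS-controlled beta-lactamase reporter; 16 hr compound exposure at 37C in 2% charcoal-stripped FBS, then LiveBLAzer B/G FRET fluorescence.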

[15] = qHTS assay to identify small molecule agonists of the progesterone receptor (PR) signaling pathway - cell viability counter screen (AID 1346799; calls by dose curve; also: nearly all actives have a fitted effect of over 45% in size)
Summary of the method: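 Counter screen for cytotoxicity: compound-treated PR-UAS-bla HEK293T cells (16 hr, 37C, 5% CO2) were assayed with CellTiter-Glo, luminescence measured after 30 min at room temperature.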

[16] = qHTS assay to identify small molecule antagonists of the TGF-beta/Smad signaling pathway - cell viability counter screen (AID 1346824); also: nearly all actives have a fitted effect of over 50% in size
Summary of the method: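 SBE-bla HEK 293T cells were plated overnight at 37 C, then given compounds in DMSO plus TGF-beta1 (added as 0.25 ng/mL solution) for 5 hr. After the bla read, CellTiter-Glo was added to the same wells and luminescence read after 30 min at room temperature.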

[17] = biological target: Progesterone receptor (Homo sapiens) (UniProt P06401); assay: qHTS assay to identify small molecule antagonists of the progesterone receptor (PR) signaling pathway (AID 1346795; active = well fitted inhibition curve with a large enough effect in the signal ratio in the repeat runs, not every such curve was filed as active; the % refers to the signal ratio)
Summary of the method: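 HEK293T PR-UAS-bla reporter cells in charcoal-stripped serum (2%) received compound after a 6 hr settling period, followed by R5020 agonist at 1 nM final; 16 hr incubation preceded the FRET substrate step and fluorescence measurement.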

[18] = qHTS assay to identify small molecule agonists of the TGF-beta/Smad signaling pathway - cell viability counter screen (AID 1346829); also: top concentration of the series differs between compounds; nearly all actives have a fitted effect of over 45% in size
Summary of the method: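 Luminescence from CellTiter-Glo, read after a 30 min room-temperature incubation, gives cell viability of SBE-bla HEK 293T cells treated 5 hr with compounds at 37 C.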

[19] = qHTS assay to identify small molecule antagonists of the progesterone receptor (PR) signaling pathway - cell viability counter screen (AID 1346798); also: series mostly up to about 92 µM; nearly all actives have a fitted effect of over 50% in size
Summary of the method: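 Same-well multiplex: after 16 hr at 37C with compound and R5020 stimulation, HEK293T cells carrying a UAS-bla reporter received LiveBLAzer substrate (2 hr RT), then CellTiter-Glo (30 min RT) for luminescent viability.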

[20] = biological target: Androgen receptor (Homo sapiens) (UniProt P10275); assay: qHTS assay to identify small molecule agonists of the androgen receptor (AR) signaling pathway in the presence of an antagonist (AID 1259381; calls by dose curve; also: nearly all actives have a fitted effect of over 15% in size)
Sequence of Androgen receptor (Homo sapiens) (P10275 whole entry, looked up): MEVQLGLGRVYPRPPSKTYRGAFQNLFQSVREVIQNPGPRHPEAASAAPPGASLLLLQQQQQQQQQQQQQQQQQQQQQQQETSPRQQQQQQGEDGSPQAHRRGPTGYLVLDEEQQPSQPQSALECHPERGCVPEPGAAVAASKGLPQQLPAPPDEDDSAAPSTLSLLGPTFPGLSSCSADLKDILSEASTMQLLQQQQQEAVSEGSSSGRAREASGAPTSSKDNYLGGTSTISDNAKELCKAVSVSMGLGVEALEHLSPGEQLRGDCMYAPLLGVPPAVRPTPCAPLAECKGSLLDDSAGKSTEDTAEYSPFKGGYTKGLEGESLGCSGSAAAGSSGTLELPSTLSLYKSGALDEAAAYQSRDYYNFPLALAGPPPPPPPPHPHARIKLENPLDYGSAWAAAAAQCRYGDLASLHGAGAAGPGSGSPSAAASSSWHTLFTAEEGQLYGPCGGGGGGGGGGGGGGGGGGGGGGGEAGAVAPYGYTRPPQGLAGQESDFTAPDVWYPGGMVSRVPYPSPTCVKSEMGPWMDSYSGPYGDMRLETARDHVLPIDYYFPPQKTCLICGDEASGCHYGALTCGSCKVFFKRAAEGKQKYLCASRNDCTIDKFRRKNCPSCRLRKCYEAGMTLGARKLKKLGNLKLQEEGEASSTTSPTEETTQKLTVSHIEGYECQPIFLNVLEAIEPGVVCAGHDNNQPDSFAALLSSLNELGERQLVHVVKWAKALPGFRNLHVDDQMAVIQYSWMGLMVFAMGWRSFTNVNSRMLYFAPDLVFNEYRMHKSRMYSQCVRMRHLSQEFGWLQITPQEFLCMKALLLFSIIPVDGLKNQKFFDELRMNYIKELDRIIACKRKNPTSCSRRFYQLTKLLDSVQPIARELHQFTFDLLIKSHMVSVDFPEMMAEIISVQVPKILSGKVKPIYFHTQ
Summary of the method: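 Here, 15-concentration compound series were pin-transferred onto MDA-kb2 MMTV-luciferase cells already dosed with nilutamide (3.0uM final). After 16hr at 37C, ONE-Glo was added and luminescence read 30min later at room temperature.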
% is scaled to controls: 0 for no effect and ±100 for the full control effect.

CC(O)C(CO)C(C)O (stereo not drawn)
inactive: outcome [1] | outcome [2] | outcome [3] | Potency [4] | Potency [5] | outcome [6] | outcome [7] | Potency [8] | outcome [9] | Potency [10] | outcome [11] | outcome [12] | outcome [13] | Potency [14] | Potency [15] | outcome [16]

C[n+]1ccccc1/C=N/O
inactive: outcome [1] | outcome [2] | outcome [3] | Potency [4] | Potency [5] | outcome [6] | outcome [7] | Potency [8] | outcome [9] | Potency [10] | outcome [11] | outcome [12] | outcome [13] | Potency [14] | Potency [17] | Potency [15] | outcome [16] | outcome [18]

C=CCCCCCCCCCCCCCC
inactive: viability change, negative = cytotoxic [1] -2.14% [at 19 µM] | viability change, negative = cytotoxic [2] -0.0329% [at 19 µM] | activity change [3] -0.591% [at 18.9 µM] | activity change, negative = inhibition [4] 8.65% [at 19 µM] | activation [5] 1.28% [at 19 µM] | activity, negative = inhibition [6] 2.19% [at 19 µM] | activity change, negative = cytotoxicity [7] -2.34% [at 19 µM] | activity change, negative = cytotoxicity [8] 1.12% [at 19 µM] | activity change, negative = cytotoxicity [9] -6.85% [at 19 µM] | activation [10] -0.0008% [at 19 µM] | cAMP activity change [11] 3.16% [at 18.9 µM] | activity change, negative = inhibition [12] 0.749% [at 19 µM] | activity change, negative = cytotoxicity [13] 1.42% [at 19 µM] | activity change, negative = cytotoxicity [19] 6.76% [at 18.9 µM] | activity change, negative = cytotoxicity [15] 11.1% [at 19 µM] | viability change, negative = cytotoxic [16] -0.4% [at 15.8 µM] | activity change, negative = cytotoxicity [18] 9.91% [at 15.8 µM]

CCCCCCCCC1CO1 (stereo not drawn)
inactive: outcome [1] | outcome [2] | outcome [3] | Potency [4] | Potency [5] | outcome [6] | outcome [7] | Potency [8] | outcome [20] | outcome [9] | outcome [12] | outcome [13] | outcome [19] | Potency [15] | outcome [16] | outcome [18]

CC(C)(C)C(=O)CC(=O)C(C)(C)C
inactive: outcome [1] | outcome [2] | outcome [3] | Potency [4] | Potency [5] | outcome [6] | outcome [7] | Potency [8] | outcome [9] | Potency [10] | outcome [11] | outcome [12] | outcome [13] | Potency [17] | Potency [15] | outcome [16] | outcome [18]

CN(C)CCc1c[nH]c2ccc(CS(=O)(=O)N3CCCC3)cc12
inactive: outcome [1] | outcome [2] | outcome [3] | Potency [4] | Potency [5] | outcome [6] | outcome [7] | Potency [8] | outcome [9] | Potency [10] | outcome [11] | outcome [12] | outcome [13] | outcome [19] | Potency [15] | outcome [16]

CN(C)c1cc(NC(=O)CNC(C)(C)C)c(O)c2c1C[C@H]1C[C@H]3[C@H](N(C)C)C(=O)C(C(N)=O)=C(O)[C@@]3(O)C(=O)C1=C2O
inactive: outcome [1] | outcome [2] | outcome [3] | Potency [4] | Potency [5] | outcome [6] | outcome [7] | Potency [8] | outcome [9] | Potency [10] | outcome [11] | outcome [13] | Potency [14] | Potency [17] | outcome [19] | Potency [15] | outcome [16] | outcome [18]

N#CC1(N)CCCCC1
inactive: outcome [1] | outcome [2] | outcome [3] | Potency [4] | Potency [5] | outcome [6] | outcome [7] | Potency [8] | outcome [9] | Potency [10] | outcome [11] | outcome [12] | outcome [13] | Potency [14] | Potency [17] | outcome [19] | outcome [16] | outcome [18]

O=C1c2ccccc2C(=O)N1CO
inactive: outcome [1] | outcome [2] | outcome [3] | Potency [4] | Potency [5] | outcome [6] | outcome [7] | Potency [8] | outcome [20] | outcome [9] | Potency [10] | outcome [11] | outcome [12] | outcome [13] | Potency [14] | Potency [17] | outcome [19] | outcome [18]

NNC(=O)OCc1ccccc1
inactive: outcome [1] | outcome [2] | outcome [3] | Potency [4] | Potency [5] | outcome [6] | outcome [7] | Potency [8] | outcome [9] | Potency [10] | outcome [11] | outcome [12] | outcome [13] | Potency [14] | Potency [17] | outcome [19] | outcome [16] | outcome [18]

CCCCCCCCCCCC(C)=O
inactive: outcome [1] | outcome [2] | outcome [3] | Potency [4] | Potency [5] | outcome [6] | outcome [7] | Potency [8] | outcome [9] | Potency [10] | outcome [12] | outcome [13] | Potency [14] | Potency [17] | outcome [19] | outcome [18]

CC(C)CC(O)Cc1ccccc1 (stereo not drawn)
inactive: outcome [1] | outcome [2] | outcome [3] | Potency [4] | Potency [5] | outcome [6] | outcome [7] | Potency [8] | outcome [9] | Potency [10] | outcome [11] | outcome [12] | outcome [13] | Potency [14] | Potency [17] | outcome [19] | Potency [15] | outcome [16] | outcome [18]

CCCCN1C(=O)c2ccccc2C1=O
inactive: outcome [1] | outcome [2] | outcome [3] | Potency [4] | Potency [5] | outcome [6] | outcome [7] | Potency [8] | outcome [9] | Potency [10] | outcome [12] | outcome [13] | Potency [14] | Potency [17] | Potency [15] | outcome [16] | outcome [18]

Cc1cc(O)c(Cl)cc1C
inactive: outcome [1] | outcome [2] | outcome [3] | Potency [4] | Potency [5] | outcome [6] | outcome [7] | Potency [8] | outcome [9] | Potency [10] | outcome [11] | outcome [12] | outcome [13] | Potency [17] | Potency [15] | outcome [16] | outcome [18]

CC[C@@]1(c2ccccc2)NC(=O)N(C)C1=O
inactive: outcome [1] | outcome [2] | outcome [3] | Potency [4] | Potency [5] | outcome [6] | outcome [7] | Potency [8] | outcome [9] | Potency [10] | outcome [12] | outcome [13] | Potency [14] | Potency [17] | outcome [19] | outcome [16] | outcome [18]
